# The supplement of paper PMC6897291
# Experiments:
# U-2932 [1] = assay: growth inhibition by drug alone (1 - RLU/untreated control) (fraction); higher = stronger inhibition; details: 177Lu-lilotomab satetraxetan 0 ug/ml
# Outline: (§1)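 RIVA or U-2932 cells were left untreated or pretreated for 18 h with a radiolabelled anti-CD37 antibody conjugate (~600 MBq/mg) at 0.5 µg/ml for RIVA or 1 µg/ml for U-2932. The cells were then washed and seeded at 3,000 cells/well on plates pre-printed with the Selleck Cambridge Cancer Compound library, dosed at 10/100 nM for RIVA and 10/1,000 nM for U-2932. From day 3, RealTime-Glo luminescence was read daily after 1 h at 37°C. Growth inhibition was taken as one minus RLU over the mean of the untreated no-drug wells, of which there were 48 per plate.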
# RIVA [2] = assay: as above; details: 177Lu-lilotomab satetraxetan 0 ug/ml
# Outline: as §1
# U-2932 [3] = assay: growth inhibition by drug plus 177Lu-lilotomab satetraxetan (1 - RLU/untreated control) (fraction); higher = stronger inhibition; details: 177Lu-lilotomab satetraxetan 1 ug/ml
# Outline: as §1
# RIVA [4] = assay: as above; details: 177Lu-lilotomab satetraxetan 0.5 ug/ml
# Outline: as §1
smiles,measurement,setting,value
O=C(O)c1ccc2cc(-c3ccc(O)c(C45CC6CC(CC(C6)C4)C5)c3)ccc2c1,growth inhibition by drug alone,"U-2932 [1]; 10 nM, time (day): 3",0.159
same,growth inhibition by drug alone,"U-2932 [1]; 10 nM, time (day): 4",0.0954
same,growth inhibition by drug alone,"U-2932 [1]; 10 nM, time (day): 5",-0.0581
same,growth inhibition by drug alone,"U-2932 [1]; 10 nM, time (day): 6",-0.0515
same,growth inhibition by drug alone,"U-2932 [1]; 1000 nM, time (day): 3",0.757
same,growth inhibition by drug alone,"U-2932 [1]; 1000 nM, time (day): 4",0.836
same,growth inhibition by drug alone,"U-2932 [1]; 1000 nM, time (day): 5",0.861
same,growth inhibition by drug alone,"U-2932 [1]; 1000 nM, time (day): 6",0.877
same,growth inhibition by drug alone,"RIVA [2]; 10 nM, time (day): 3",0.00625
same,growth inhibition by drug alone,"RIVA [2]; 10 nM, time (day): 4",0.0377
same,growth inhibition by drug alone,"RIVA [2]; 10 nM, time (day): 5",-0.0188
same,growth inhibition by drug alone,"RIVA [2]; 10 nM, time (day): 6",-0.334
same,growth inhibition by drug alone,"RIVA [2]; 100 nM, time (day): 3",-0.285
same,growth inhibition by drug alone,"RIVA [2]; 100 nM, time (day): 4",-0.127
same,growth inhibition by drug alone,"RIVA [2]; 100 nM, time (day): 5",-0.181
same,growth inhibition by drug alone,"RIVA [2]; 100 nM, time (day): 6",-0.353
same,growth inhibition by drug plus 177Lu-lilotomab satetraxetan,"U-2932 [3]; 10 nM, time (day): 3",0.108
same,growth inhibition by drug plus 177Lu-lilotomab satetraxetan,"U-2932 [3]; 10 nM, time (day): 4",0.127
same,growth inhibition by drug plus 177Lu-lilotomab satetraxetan,"U-2932 [3]; 10 nM, time (day): 5",0.182
same,growth inhibition by drug plus 177Lu-lilotomab satetraxetan,"U-2932 [3]; 10 nM, time (day): 6",0.221
same,growth inhibition by drug plus 177Lu-lilotomab satetraxetan,"U-2932 [3]; 1000 nM, time (day): 3",0.737
same,growth inhibition by drug plus 177Lu-lilotomab satetraxetan,"U-2932 [3]; 1000 nM, time (day): 4",0.802
same,growth inhibition by drug plus 177Lu-lilotomab satetraxetan,"U-2932 [3]; 1000 nM, time (day): 5",0.838
same,growth inhibition by drug plus 177Lu-lilotomab satetraxetan,"U-2932 [3]; 1000 nM, time (day): 6",0.847
CCC(CC)CC1(C(=O)Nc2ccccc2SC(=O)C(C)C)CCCCC1,growth inhibition by drug alone,"U-2932 [1]; 10 nM, time (day): 3",0.0325
same,growth inhibition by drug alone,"U-2932 [1]; 10 nM, time (day): 4",0.00234
same,growth inhibition by drug alone,"U-2932 [1]; 10 nM, time (day): 5",0.00914
same,growth inhibition by drug alone,"U-2932 [1]; 10 nM, time (day): 6",0.0506
same,growth inhibition by drug alone,"U-2932 [1]; 1000 nM, time (day): 3",-0.0537
same,growth inhibition by drug alone,"U-2932 [1]; 1000 nM, time (day): 4",-0.0604
same,growth inhibition by drug alone,"U-2932 [1]; 1000 nM, time (day): 5",-0.0741
same,growth inhibition by drug alone,"U-2932 [1]; 1000 nM, time (day): 6",-0.00871
same,growth inhibition by drug alone,"RIVA [2]; 10 nM, time (day): 3",-0.0908
same,growth inhibition by drug alone,"RIVA [2]; 10 nM, time (day): 4",-0.101
same,growth inhibition by drug alone,"RIVA [2]; 10 nM, time (day): 5",-0.128
same,growth inhibition by drug alone,"RIVA [2]; 10 nM, time (day): 6",-0.174
same,growth inhibition by drug alone,"RIVA [2]; 100 nM, time (day): 3",-0.0374
same,growth inhibition by drug alone,"RIVA [2]; 100 nM, time (day): 4",-0.15
same,growth inhibition by drug alone,"RIVA [2]; 100 nM, time (day): 5",-0.166
same,growth inhibition by drug alone,"RIVA [2]; 100 nM, time (day): 6",-0.178
same,growth inhibition by drug plus 177Lu-lilotomab satetraxetan,"U-2932 [3]; 10 nM, time (day): 3",0.00638
same,growth inhibition by drug plus 177Lu-lilotomab satetraxetan,"U-2932 [3]; 10 nM, time (day): 4",0.0745
same,growth inhibition by drug plus 177Lu-lilotomab satetraxetan,"U-2932 [3]; 10 nM, time (day): 5",0.111
same,growth inhibition by drug plus 177Lu-lilotomab satetraxetan,"U-2932 [3]; 10 nM, time (day): 6",0.2
same,growth inhibition by drug plus 177Lu-lilotomab satetraxetan,"U-2932 [3]; 1000 nM, time (day): 3",-0.0639
same,growth inhibition by drug plus 177Lu-lilotomab satetraxetan,"U-2932 [3]; 1000 nM, time (day): 4",-0.00533
same,growth inhibition by drug plus 177Lu-lilotomab satetraxetan,"U-2932 [3]; 1000 nM, time (day): 5",0.0344
same,growth inhibition by drug plus 177Lu-lilotomab satetraxetan,"U-2932 [3]; 1000 nM, time (day): 6",0.206
same,growth inhibition by drug plus 177Lu-lilotomab satetraxetan,"RIVA [4]; 10 nM, time (day): 3",0.496
same,growth inhibition by drug plus 177Lu-lilotomab satetraxetan,"RIVA [4]; 10 nM, time (day): 4",0.541
same,growth inhibition by drug plus 177Lu-lilotomab satetraxetan,"RIVA [4]; 10 nM, time (day): 5",0.564
same,growth inhibition by drug plus 177Lu-lilotomab satetraxetan,"RIVA [4]; 10 nM, time (day): 6",0.567
same,growth inhibition by drug plus 177Lu-lilotomab satetraxetan,"RIVA [4]; 100 nM, time (day): 3",0.369
same,growth inhibition by drug plus 177Lu-lilotomab satetraxetan,"RIVA [4]; 100 nM, time (day): 4",0.456
same,growth inhibition by drug plus 177Lu-lilotomab satetraxetan,"RIVA [4]; 100 nM, time (day): 5",0.462
same,growth inhibition by drug plus 177Lu-lilotomab satetraxetan,"RIVA [4]; 100 nM, time (day): 6",0.476
